{
  "source": "paper PMC11062922",
  "about": "(Nature Chemical Biology, 2023)",
  "design_in_all_cases": "species or system human, MV4-11 + K-562 + COLO205 + SK-N-BE2 + OVCAR-8",
  "key": {"NQO2": {"system": "NQO2", "conditions": "read-out: apparent Kd, n = 1"}, "TGFBR1": {"system": "TGFBR1", "conditions": "read-out: apparent Kd; compound concentrations:100 nM and 1000 nM (sheet 'Samples'); n = 1"}, "MAPK7": {"system": "MAPK7", "conditions": "read-out: apparent Kd; compound concentrations: 100 nM and 1000 nM (sheet 'Samples'), CATDS: 1; n = 1"}, "MCM5": {"system": "MCM5", "conditions": "read-out: apparent Kd; compound concentrations:100 nM and 1000 nM (sheet 'Samples'); n = 1"}, "NLK": {"system": "NLK", "conditions": "read-out: apparent Kd, n = 1"}, "TNIK": {"system": "TNIK", "conditions": "read-out: apparent Kd, n = 1"}, "NEK9": {"system": "NEK9", "conditions": "read-out: apparent Kd; compound concentrations: 100 nM and 1000 nM (sheet 'Samples'), CATDS: 1; n = 1"}, "PBK": {"system": "PBK", "conditions": "read-out: apparent Kd; compound concentrations: 100 nM and 1000 nM (sheet 'Samples'), CATDS: 1; n = 1"}, "RIPK2": {"system": "RIPK2", "conditions": "read-out: apparent Kd; compound concentrations: 100 nM and 1000 nM (sheet 'Samples'), CATDS: 0.78129176750212304; n = 1"}, "RIPK3": {"system": "RIPK3", "conditions": "read-out: apparent Kd; compound concentrations: 100 nM and 1000 nM (sheet 'Samples'), CATDS: 0.12404115210191501; n = 1"}, "STK16": {"system": "STK16", "conditions": "read-out: apparent Kd; compound concentrations: 100 nM and 1000 nM (sheet 'Samples'), CATDS: 0.11776221232306; n = 1"}, "TESK2": {"system": "TESK2", "conditions": "read-out: apparent Kd; compound concentrations: 100 nM and 1000 nM (sheet 'Samples'), CATDS: 0.123939134013601; n = 1"}, "TGFBR2": {"system": "TGFBR2", "conditions": "read-out: apparent Kd; compound concentrations: 100 nM and 1000 nM (sheet 'Samples'), CATDS: 0.16011510960484199; n = 1"}, "STK4": {"system": "STK4", "conditions": "read-out: apparent Kd; compound concentrations: 100 nM and 1000 nM (sheet 'Samples'), CATDS: 0.289467796660549; n = 1"}, "MERTK": {"system": "MERTK", "conditions": "read-out: apparent Kd; compound concentrations:100 nM and 1000 nM (sheet 'Samples'); n = 1"}, "NNT": {"system": "NNT", "conditions": "read-out: apparent Kd, n = 1"}, "MAPK14": {"system": "MAPK14", "conditions": "read-out: apparent Kd, compound concentrations: 100 nM and 1000 nM (sheet 'Samples'), n = 1"}, "MAPKAPK2": {"system": "MAPKAPK2", "conditions": "read-out: apparent Kd, compound concentrations: 100 nM and 1000 nM (sheet 'Samples'), n = 1"}, "NQO1": {"system": "NQO1", "conditions": "read-out: apparent Kd; compound concentrations: 100 nM and 1000 nM (sheet 'Samples'), CATDS: 1; n = 1"}, "PDGFRB": {"system": "PDGFRB", "conditions": "read-out: apparent Kd; compound concentrations: 100 nM and 1000 nM (sheet 'Samples'), CATDS: 1; n = 1"}, "RIOK2": {"system": "RIOK2", "conditions": "read-out: apparent Kd; compound concentrations: 100 nM and 1000 nM (sheet 'Samples'), CATDS: 0.53784196223168101; n = 1"}, "MTHFD1": {"system": "MTHFD1", "conditions": "read-out: apparent Kd; compound concentrations:100 nM and 1000 nM (sheet 'Samples'); n = 1"}, "NUAK2": {"system": "NUAK2", "conditions": "read-out: apparent Kd; compound concentrations:100 nM and 1000 nM (sheet 'Samples'); n = 1"}, "PIK3CG": {"system": "PIK3CG", "conditions": "read-out: apparent Kd; compound concentrations:100 nM and 1000 nM (sheet 'Samples'); n = 1"}, "[1]": {"conditions": "compound concentrations:100 nM and 1000 nM (sheet 'Samples')"}, "[2]": {"conditions": "compound concentrations: 100 nM and 1000 nM (sheet 'Samples'), CATDS: 1"}},
  "note": "Like-named read-outs stand apart in the source and are kept apart here.",
  "data": [
    {"smiles": "FC(F)(F)c1ccc(-c2cc(-c3c[nH]nc3-c3ccccn3)ccn2)cc1", "note": "[GW599550X]", "values": [
      {"measurement": "potency estimated from few doses", "setting": "NQO2; [1]", "result": 1070, "unit": "nM"},
      {"measurement": "potency estimated from few doses", "setting": "TGFBR1", "result": 1520, "unit": "nM"}
    ]},
    {"smiles": "CCOc1cc(C(=O)N2CCC(N3CCN(C)CC3)CC2)ccc1Nc1ncc2c(n1)N(C1CCCC1)c1ccccc1C(=O)N2C", "note": "[ERK5-IN-1]", "values": [
      {"measurement": "potency estimated from few doses", "setting": "MAPK7", "result": 813, "unit": "nM"}
    ]},
    {"smiles": "COc1cccc(-c2ccc3c(NC(=O)C4CC4)n[nH]c3n2)c1", "note": "[SB-710903]", "values": [
      {"measurement": "potency estimated from few doses", "setting": "MCM5", "result": 2020, "unit": "nM"},
      {"measurement": "potency estimated from few doses", "setting": "NLK; [1]", "result": 1900, "unit": "nM"},
      {"measurement": "potency estimated from few doses", "setting": "TNIK; [1]", "result": 1640, "unit": "nM"}
    ]},
    {"smiles": "COc1cc(Nc2ncc3c(C)nc(-c4cccc(Oc5ccccc5)c4)n3n2)cc(OC)c1OC", "note": "[GW861893X]", "values": [
      {"measurement": "potency estimated from few doses", "setting": "NEK9", "result": 584, "unit": "nM"}
    ]},
    {"smiles": "N#Cc1cccc(C(=O)c2cnn(-c3ccc(F)cc3)c2N)c1", "note": "[RO1153321-000]", "values": [
      {"measurement": "potency estimated from few doses", "setting": "PBK", "result": 1730, "unit": "nM"}
    ]},
    {"smiles": "Cc1cc(-c2cnc(N)c3c(-c4ccc5scnc5c4)csc23)n(C)n1", "note": "[GSK843]", "values": [
      {"measurement": "potency estimated from few doses", "setting": "NLK; compound concentrations: 100 nM and 1000 nM (sheet 'Samples'), CATDS: 0.25956792289458103", "result": 168, "unit": "nM"},
      {"measurement": "potency estimated from few doses", "setting": "RIPK2", "result": 15.6, "unit": "nM"},
      {"measurement": "potency estimated from few doses", "setting": "RIPK3", "result": 1430, "unit": "nM"},
      {"measurement": "potency estimated from few doses", "setting": "STK16", "result": 1750, "unit": "nM"},
      {"measurement": "potency estimated from few doses", "setting": "TESK2", "result": 1430, "unit": "nM"},
      {"measurement": "potency estimated from few doses", "setting": "TGFBR2", "result": 616, "unit": "nM"}
    ]},
    {"smiles": "O=C(Nc1n[nH]c2cc(-c3cccc(F)c3F)ccc12)C1CC1", "note": "[SB-733894]", "values": [
      {"measurement": "potency estimated from few doses", "setting": "NLK; compound concentrations: 100 nM and 1000 nM (sheet 'Samples'), CATDS: 0.29749178894258499", "result": 1860, "unit": "nM"},
      {"measurement": "potency estimated from few doses", "setting": "STK4", "result": 1990, "unit": "nM"},
      {"measurement": "potency estimated from few doses", "setting": "TNIK; compound concentrations: 100 nM and 1000 nM (sheet 'Samples'), CATDS: 0.457886576185151", "result": 808, "unit": "nM"}
    ]},
    {"smiles": "COc1c(C(N)=O)cc(-c2ccc(Cl)cc2)cc1-c1ccc(S(N)(=O)=O)cc1", "note": "[GSK711701A]", "values": [
      {"measurement": "potency estimated from few doses", "setting": "NQO2; [2]", "result": 1490, "unit": "nM"}
    ]},
    {"smiles": "CC(=O)N[C@@H](Cc1ccc(OP(=O)(O)O)cc1)C(=O)N[C@H]1CCC(=O)N2CCC[C@@H](C(=O)NC3CCc4ccccc43)N2C1=O", "note": "(some centres unmarked) [RO0324438-000]", "values": [
      {"measurement": "potency estimated from few doses", "setting": "MERTK", "result": 1220, "unit": "nM"}
    ]},
    {"smiles": "CS(=O)(=O)CCNCc1nc(-c2ccc3ncnc(Nc4ccc(OCc5ccccc5)c(Cl)c4)c3c2)cs1.CS(=O)(=O)CCNCc1nc(-c2ccc3ncnc(Nc4ccc(OCc5ccccc5)c(Cl)c4)c3c2)cs1.Cl.Cl", "note": "[GW582764A]", "values": [
      {"measurement": "potency estimated from few doses", "setting": "NNT; [1]", "result": 2020, "unit": "nM"},
      {"measurement": "potency estimated from few doses", "setting": "NQO2; [1]", "result": 1880, "unit": "nM"}
    ]},
    {"smiles": "OCCCNc1nccc(-c2c(-c3cccc(C(F)(F)F)c3)nn3cc(C(F)(F)F)ccc23)n1", "note": "[GW630813X]", "values": [
      {"measurement": "potency estimated from few doses", "setting": "MAPK14; CATDS: 0.49980022483794101", "result": 1060, "unit": "nM"},
      {"measurement": "potency estimated from few doses", "setting": "MAPKAPK2; CATDS: 0.50019993493019099", "result": 1060, "unit": "nM"}
    ]},
    {"smiles": "c1cc(-c2cnn3nc(N4CCOCC4)ccc23)nc(NC2CC2)n1", "note": "[GW708336X]", "values": [
      {"measurement": "potency estimated from few doses", "setting": "NQO1", "result": 1540, "unit": "nM"}
    ]},
    {"smiles": "Fc1cccc(COc2ccc(Nc3ncnc4sc(-c5cccs5)cc34)cc2Cl)c1", "note": "[GW684626B]", "values": [
      {"measurement": "potency estimated from few doses", "setting": "NNT; [1]", "result": 1210, "unit": "nM"}
    ]},
    {"smiles": "COC(=O)Nc1nc2cc(Oc3ccc(NC(=O)Nc4cccc(C(=O)O)c4)cc3)ccc2[nH]1.Cl", "note": "[GW701427A]", "values": [
      {"measurement": "potency estimated from few doses", "setting": "NQO1", "result": 1010, "unit": "nM"}
    ]},
    {"smiles": "Cn1cnc2c(N)ncnc21", "note": "[SKF-97623]", "values": [
      {"measurement": "potency estimated from few doses", "setting": "NQO2; [2]", "result": 1300, "unit": "nM"}
    ]},
    {"smiles": "CCn1c(-c2nonc2N)nc2ccc(F)cc21", "note": "[GW785404X]", "values": [
      {"measurement": "potency estimated from few doses", "setting": "NQO2; [2]", "result": 339, "unit": "nM"}
    ]},
    {"smiles": "COc1ccc(-c2coc3ncnc(N)c23)cc1", "note": "[GW642125X]", "values": [
      {"measurement": "potency estimated from few doses", "setting": "PDGFRB", "result": 1540, "unit": "nM"}
    ]},
    {"smiles": "COc1cccc(-n2nc(C)c3c(N/N=C(\\C)c4ccncc4)ncnc32)c1", "note": "[GW809885X]", "values": [
      {"measurement": "potency estimated from few doses", "setting": "NNT; compound concentrations: 100 nM and 1000 nM (sheet 'Samples'), CATDS: 0.46713303896147801", "result": 1600, "unit": "nM"},
      {"measurement": "potency estimated from few doses", "setting": "RIOK2", "result": 1200, "unit": "nM"}
    ]},
    {"smiles": "COc1cc(Nc2nccc(N3CCC(NC(=O)c4cc5ccccc5s4)C3)n2)cc(OC)c1OC", "note": "(centres unmarked) [GSK1379760A]", "values": [
      {"measurement": "potency estimated from few doses", "setting": "NQO2; [2]", "result": 1030, "unit": "nM"}
    ]},
    {"smiles": "CCNC(=O)[C@@H]1CCCN2C(=O)CC[C@H](NC(=O)[C@H](Cc3ccc(OP(=O)(O)O)cc3)NC(C)=O)C(=O)N12", "note": "[RO0325851-000]", "values": [
      {"measurement": "potency estimated from few doses", "setting": "MTHFD1", "result": 1840, "unit": "nM"}
    ]},
    {"smiles": "COc1ccc(NC(=O)c2ccc(-c3cc(-c4nnc(C)o4)ccc3C)cc2)cc1", "note": "[GW595885X]", "values": [
      {"measurement": "potency estimated from few doses", "setting": "NUAK2", "result": 1230, "unit": "nM"},
      {"measurement": "potency estimated from few doses", "setting": "PIK3CG", "result": 1410, "unit": "nM"}
    ]},
    {"smiles": "O=c1[nH]c2cc(Nc3ccc(F)cc3F)ccc2n1CC1CCCCC1", "note": "[BI00601000]", "values": [
      {"measurement": "potency estimated from few doses", "setting": "MAPK14; CATDS: 0.69333991182184596", "result": 27.6, "unit": "nM"},
      {"measurement": "potency estimated from few doses", "setting": "MAPKAPK2; CATDS: 0.39097535171865", "result": 97.2, "unit": "nM"}
    ]},
    {"smiles": "COc1cccc(-c2cc(-c3c[nH]nc3-c3ccccn3)ccn2)c1", "note": "[GW680338X]", "values": [
      {"measurement": "potency estimated from few doses", "setting": "NQO2; [1]", "result": 424, "unit": "nM"}
    ]}
  ]
}
